Bioassay records (PubChem)
GLP-1R agonist – qHTS of GLP-1 Receptor Agonists; Glucagon-like peptide 1 receptor (Homo sapiens), P43220; AID 624172, 2012; Potency, µM (series often up to 45.6 µM), inactives show at the highest dose activation, actives largely listed as activators; 380,000 tested, 0.007% active; HEK293 GLP-1R CRE-luciferase, luminescence, 4-6 h; cells express a hypersensitive GLP-1R form; note: potency is the fitted concentration of half-maximal effect; % of control where 0% means no effect
Target sequence (P43220 whole entry, looked up): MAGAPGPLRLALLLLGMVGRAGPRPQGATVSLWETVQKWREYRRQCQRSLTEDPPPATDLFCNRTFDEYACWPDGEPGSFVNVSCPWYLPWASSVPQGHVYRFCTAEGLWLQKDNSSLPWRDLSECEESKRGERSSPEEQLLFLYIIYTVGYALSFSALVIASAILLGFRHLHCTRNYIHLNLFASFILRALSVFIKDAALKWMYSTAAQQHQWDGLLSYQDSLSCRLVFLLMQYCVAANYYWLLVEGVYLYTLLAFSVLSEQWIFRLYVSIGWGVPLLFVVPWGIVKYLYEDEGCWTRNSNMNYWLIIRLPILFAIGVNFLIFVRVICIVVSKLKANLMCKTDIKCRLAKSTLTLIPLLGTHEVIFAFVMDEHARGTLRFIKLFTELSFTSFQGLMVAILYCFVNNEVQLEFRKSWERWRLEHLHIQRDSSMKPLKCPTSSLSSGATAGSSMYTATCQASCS
D3 antag – qHTS of D3 Dopamine Receptor Antagonist: qHTS; 360,000 tested, 2.5% active; max response, negative = inhibition, %; D3R cells, DiscoveRx beta-arrestin luminescence, antagonist mode; hits give low values; D(3) dopamine receptor (Homo sapiens), P35462; AID 652054, 2013; in the data active = max response below about -50%; inconclusive = no clear call, values can overlap the other calls; note: % is set by controls: 0 for no effect and ±100 for the full control effect
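Cells plated overnight at 1500 cells/well, then exposed to library compounds with dopamine controls for 90 minutes at 37 degrees C. DiscoveRx reagent added for 30–60 minutes at room temperature; luminescence read, quantitative HTS format.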
GLP-1R inv ag – qHTS of GLP-1 Receptor Inverse Agonists (Inhibition Mode) | 410,000 tested, 1.6% active | Potency, µM (highest dose often 38.3 µM), for inactives: at the top dose activity change, negative = inhibition, actives largely listed as inhibitors | AID 624417, 2012 | Glucagon-like peptide 1 receptor (Homo sapiens), P43220 | HEK293 GLP-1R CRE-luciferase, luminescence, 24 h; GLP-1R form is constitutively active; note: potency is the fitted concentration of half-maximal effect; % is set by controls: 0 for no effect and ±100 for the full control effect; nearly all actives have a fitted effect of over 55% in size
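Stable HEK293 clone (constitutively active GLP-1R + cAMP-response luciferase); 200 cells/uL plated, 12 h pre-culture, compound 24 hr, 37 deg C/5% CO2; detection reagent 12 min RT; luminescence.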
D3 ag – qHTS of D3 Dopamine Receptor Agonist: qHTS; AID 652048, 2013; D3R DiscoveRx beta-arrestin cells, luminescence, 90 min; 410,000 tested, 0.58% active; D(3) dopamine receptor (Homo sapiens), P35462; max activation, %; in the data active = max activation above about 30%; note: 0% is about no effect
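Cells at 1500/well, incubated overnight, then treated with pinned compounds (dopamine as control) for 90 min at 37 degrees C. DiscoveRx reagent added for 30 - 60 minutes at room temperature; luminescence read.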
An asterisk follows results filed as active; ? = inconclusive; . = not tested or not shown; [ ] = dose if it differs, or a comment. An excerpt weighted towards active compounds, which were near 4.3% of everything screened. Unless noted, calls come from the whole dose curve; as a rule, active = well fitted curve in the direction sought with a large enough effect; inconclusive = small, poorly fitted or top-dose-only effect, or another doubt; inactive = no such curve, though single readings can be large; an effect the other way counts as inactive or inconclusive.

SMILES	GLP-1R agonist	D3 antag	GLP-1R inv ag	D3 ag
Cc1cccc(Cn2cc(C=O)c3ccccc32)c1	10%	18	4µM*	9
COc1ccc(CNCCc2c[nH]c3ccccc23)c(OC)c1C	5%	-71*	-83%	-23
CCN1C(=O)NC(=O)/C(=C/c2cc(C)n(-c3sc(C)c(C)c3C#N)c2C)C1=O	-4%	-1	?	-6
Cc1ccsc1C(=O)C1CCCN(Cc2cccc(OCCO)c2)C1 (stereo not drawn)	11%	?	-10%	-30
CNC(C)Cc1ccc2c(c1)OCO2 (stereo not drawn)	-1%[110 µM]	.	.	-16
CN1CC(C(=O)c2cccs2)C(c2ccc(Cl)cc2)C1 (stereo not drawn)	8%	-75*	?	-25
Cc1cc(C(C#N)c2ccc(Cl)cc2)c(Cl)cc1NC(=O)c1cc(I)cc(I)c1O (stereo not drawn)	?	14	?	14
O=c1[nH]c2ccccc2n1C1CCN(C(CCc2ccccc2)c2nnnn2-c2ccc3c(c2)OCCO3)CC1 (stereo not drawn)	-5%	98	?	36*
Cc1[nH]c2ccc(OC(F)(F)F)cc2c1CCNCc1cccc([N+](=O)[O-])c1	10%	-64*	?	-19
COC(=O)C1=C(c2ccc(Cl)c(C(F)(F)F)c2)C[C@@H]2CC[C@H]1N2C(=O)N1CCC(C)CC1	-1%	-50*	11%	-46
Cc1ccccc1S(=O)(=O)N1C[C@H]2[C@H]3C(=O)N(C4CCCCC4)C(=O)[C@H]3CC(=O)[C@H]2[C@@H]1c1ccc(Cl)cc1	-1%	-15	?	-5
O=C(c1cc(F)ccc1F)C1CCCN(CCCc2ccccc2)C1 (stereo not drawn)	2%	-74*	?	-15
CN1CC=C(c2c[nH]c3ccccc23)CC1	-4%	-85*	9%	-16
O=C(c1ccc(CS(=O)(=O)c2ccccc2)o1)N1CCC2(CC1)OCCO2	-15%	9	-7%	34*
Cc1ccc(N2CCN(CCc3ccccc3)CC2)cc1	-19%	-66*	0%	-45
C[C@@H](N)C(=O)c1ccccc1	.	.	.	-4
O=c1[nH]c(=O)n(C2CCCCCC2)c(O)c1C=NCc1ccc(F)cc1	-3%	12	10µM*	3
Cc1ccc(S(=O)(=O)Nc2cc(C(=O)N3CCC4(CC3)OCCO4)ccc2N2CCCCC2)cc1	-1%	-54*	?	-7
CC[C@H]1CN2CCC1C[C@@H]2[C@@H](O)c1ccnc2ccc(OC)cc12 (stereo partly drawn)	-5%	-63*	?	-78
COCCNCCOc1ccc(C(C)(C)c2ccccc2)cc1	9%	-57*	10µM*	-29
NC(CCc1ccccc1)c1csc(NC(=O)Nc2ccccc2Oc2ccccc2)n1 (stereo not drawn)	-2%	15	?	5
COc1ccccc1C(=O)Nc1ccc2nc(SCC(=O)N3CCCc4ccccc43)sc2c1	.	.	?	-12
Cc1ccc(N2C(=O)NC(=O)/C(=C\c3cc(C)n(-c4sc5c(c4C#N)CCCC5)c3C)C2=O)cc1	7%	15	3.5µM*	4
COc1cccc(C2(O)CCN(Cc3ccncc3)CC2)c1	1%	-62*	1%	-14
CCCN1CC[C@@H]2c3cc(O)ccc3CC[C@@H]21	-1%	10	25%	51*
SMILES	GLP-1R agonist	D3 antag	GLP-1R inv ag	D3 ag
C[C@@H]1CN([C@@H](C)CO)C(=O)c2c(c3ccccc3n2C)-c2ccccc2CO[C@H]1CN(C)C(=O)[C@H](C)c1ccccc1	0%	1	?	5
O=[N+]([O-])c1ccc(CN2CC=C(c3ccccc3)CC2)cc1	4%	-55*	-23%	-16
CC(C)CCC(=O)O[C@H]1CC[C@H]2[C@@H]3CCC4=CC(=O)CC[C@]4(C)[C@H]3CC[C@]12C	.	.	.	9
Cc1ccc(N2CCN(C(=O)c3cn(CC4CCCCC4)nn3)C(C)C2)cc1 (stereo not drawn)	0%	-13	?	-7
COc1nc2ccccc2nc1N1CCN(C)CC1	-1%	-83*	-1%	-1
CCCCNC(C)Cc1ccccc1 (stereo not drawn)	-2%	-51*	-2%	-68
C=CCN1CC[C@]23CCCC[C@H]2[C@H]1Cc1ccc(O)cc13	.	.	.	-19
CC(Sc1ncnc2sccc12)C(=O)Nc1ccc(S(=O)(=O)N2CCOCC2)cc1 (stereo not drawn)	25%	7	78%	-3
COc1cccc(CNCCc2c[nH]c3ccccc23)c1	15%	-54*	?	-21
COc1ccc(OC)c(C[C@H](C)N)c1	-4%[110 µM]	.	.	9
O=P1(c2ccccc2)Nc2ccccc2N1c1ccccc1 (stereo not drawn)	5%	2	4.5µM*	29
CCOc1cc(CNCCc2ccccc2F)ccc1OC	21%	-11	-19%	-3
C=CCN1CCc2cccc3c2[C@H]1Cc1ccc(O)c(O)c1-3	1%	-24	56%	116*
CCC(=O)c1cn(Cc2ccc(C#N)cc2)c2ccccc12	9%	6	?	-1
Cc1ccc(S(=O)(=O)N2CCN(C(=O)COC(=O)Cc3ccccc3)CC2)c(C)c1	6%	2	1%	-1
COc1ccc(CCNCc2ccc(SC)cc2)cc1	-3%	-53*	-18%	-35
O=C(c1ccc(CNS(=O)(=O)c2ccccc2)cc1)N1CCC2(CC1)OCCO2	-10%	-53*	7%	0
C=CC[C@]1(O)CC[C@H]2[C@@H]3CCC4=CCCC[C@@H]4[C@H]3CC[C@@]21C	.	.	.	1
Cc1cc(OC(=O)N(C)C)n(-c2ccccc2)n1	16%	9	9%	8
CN1CCc2nc(SCc3ccccc3Br)c(C#N)cc2C1	13%	-81*	?	-11
CCCCCC(O)C1C(=O)OC(C)C(O)\C=C/C=C\C=C/C=C\C=C(\C)C(O)C(O)C(O)CC(O)CC(O)CC(O)CC(O)CC1O (stereo not drawn)	0%	.	.	.
O=c1c2ccccc2nc(-c2cccs2)n1-c1ccccc1	12%	2	2µM*	1
CNC(C)Cc1ccccc1Sc1ccc(O)cc1 (stereo not drawn)	-8%	-73*	?	-21
